This note sets out measurements from the OligoGym collection.
Further: reference of the scale not given here.

In one assay the target is POP5. As to the kind of experiment: pooled miR-30 sensor sort-seq; sequence = guide strand. The note with it: shRNA.
Take TTCATCAGTGCAGTTCTGCAAC: the sensor-assay potency score (higher = more potent) is -0.521. The sequence TACTGAATTAGGAACTTCTGAC came in with a sensor-assay potency score (higher = more potent) of -0.267.

In the case of TTGTTCTGTTCAACAAGTGGGC, the sensor-assay potency score (higher = more potent) is -0.188. On the same count and under the same terms, under TAACTGAGTACTCCATTTCAAG stands -1.58. For TATTAAATCTACTCTTAGCCAA, the sensor-assay potency score (higher = more potent) is -0.331.

As to TTCTGCATCGAAGTAGCACTAT, the sensor-assay potency score (higher = more potent) was -0.187. The same measure, in the same setting: under TTCTTGTCACAGACTTCTGGAT stands -0.854.

In the case of TGAATTAGGAACTTCTGACATG, the sensor-assay potency score (higher = more potent) is -0.611.

The sequence ATTAAATCTACTCTTAGCCAAG yielded a sensor-assay potency score (higher = more potent) of -1.64.

Sequence TACAGAGTTCACAACCTGCAAC had a sensor-assay potency score (higher = more potent) of -0.95. For AAGATCAACAGCTGTCTCCTGT, the sensor-assay potency score (higher = more potent) was found to be 0.552.

Another assay deals with POU2F2. Described as above. The note with it: shRNA.
The sequence TTCGCTAGAAAACTCTTCTCTA showed a sensor-assay potency score (higher = more potent) of 0.465. As for TTAGACATTCTTATTTCTGGAG, the sensor-assay potency score (higher = more potent) is -0.093. Still for that read-out and setting: as for TTGGTGTCGGTAGCAGGCCTGG, the figure is -1.3; as for TTTGTCTCGATGCTGGTCCTCT, -0.192. Turning to TTGAGTTTGCACATGTTCTTGA, the sensor-assay potency score (higher = more potent) was determined as 1.05.

In the case of TAGATTTGGTGTCGGTAGCAGG, the sensor-assay potency score (higher = more potent) is -0.991.

As for TTTCGGTGTCTGTGTGCTCTGA, the sensor-assay potency score (higher = more potent) was -0.406. Still for that read-out and setting: as for TTCGGTGTCTGTGTGCTCTGAT, the figure is 0.743; as for ATTTCTTTCGGTGTCTGTGTGC, -0.0405; as for TCTTCTTGCGTCTCCGGCCGGG, -0.79. In turn, TTGATCTTTGTACTGGGGCCAG returned a sensor-assay potency score (higher = more potent) of -0.786. The sequence TTAGTGTCTGGTCCATTTCTTT showed a sensor-assay potency score (higher = more potent) of -1.05.

A further assay deals with PPARD. The description is as above. The settings on record: shRNA.
Turning to TAAGAAAGGAGGACAGACGTGG, the sensor-assay potency score (higher = more potent) stood at 0.523. Take TTGAACTTGACAGCAAATTCAA: the sensor-assay potency score (higher = more potent) is -0.881. With TCGTACTCCAGCTTCATGCGGA, the sensor-assay potency score (higher = more potent) was -0.0495. Same read-out and setting: as for TTCTTCTGAATCTTGCAGCTGC, the figure is 0.468. The same measure, in the same setting: under TTCTTCTTCTGAATCTTGCAGC stands 0.0519; under TTCGGTCTTCTTGATCCGCTGC, 0.435. On the same count and under the same terms, as for TTGACAGCAAATTCAAACTTAG, the figure is -0.865; as for TTGGAGATTGTTCAGACACTGA, -0.713; as for TTAAAGTTTCGTCAGTCTGTGT, -0.63.

Sequence TTGATCCGCTGCATCATCTGGG showed a sensor-assay potency score (higher = more potent) of -0.175. Same read-out and setting: as for TTGCCGGTGAGGATGCTGCGGG, the figure is -0.839; as for TAGCGTTGTGTGACATGCCCAG, 0.138.

For the next assay, the target named is PPARGC1A. Described as above. The settings on record: shRNA.
Regarding TTCGTCGTCAAAAACAGCTTGA, the sensor-assay potency score (higher = more potent) is -0.0941. On the same count and under the same terms, under TAGGTCTGCATAGTTAGACTTG stands -0.55. On to TTTATCACTTTCATCTTCGCTG, for which the sensor-assay potency score (higher = more potent) stood at 0.495. On the same count and under the same terms, as for TAGTTGTCTAGAGTCTTGGAGC, the figure is -1.01.
